# Reference: PubChem BioAssay AID624404 (Broad Institute, 2012)
# Out of some 1,800 compounds screened, about 710 (39%) were called active. Not shown: some 28% with an inconclusive outcome. A selection follows. Entries with a potency or affinity are not part of this list. Values without a mark were called inactive.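 The calls were made as follows: active = luciferase signal rise whose fitted curve crosses a set activity limit at or below the top valid tested dose; inconclusive = flat fit with 30 to 70% rise, or poor fit; inactive = signal falling, flat within 30%, or crossing above top dose.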
# Experiment: reporter signal increase, D54 LucT cells – cell-based, luminescence, cherry pick, counter-screen for N-linked glycosylation inhibitor project, dose response (AID 624404);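 also: 0% = median neutral control signal and 100% = twice that signal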
# Details: D54 LucT luciferase reporter counterscreen, 24 h; series mostly up to 19.5 µM; activity increase (luciferase signal): at the top concentration
row,SMILES,activity increase (luciferase signal)
1,Cc1nc2c3cc(F)ccc3n(Cc3ccc(F)cc3)c2s1,23.6%
2,CCCn1nc(C(=O)N2CC(=O)Nc3ccccc32)c2ccccc2c1=O,30.2%
3,CCOc1ccc2nc(NCCNC(=O)Nc3cccc(C)c3)c(C#N)cc2c1,12.9%
4,COc1ccc2nc(SCC(=O)NC3CCCC3)c(C)cc2c1,34.9%
5,OCCNc1c2ccccc2nc2ccccc12,-24%
6,Cc1cc(/C=C2\Sc3ccccc3N2C)cc(C)[n+]1CC1CCCO1 (stereo unspecified),-30.6%
7,COc1ccc(C(=O)C=Cc2ccc(OCc3ccccc3)c(OC)c2)cc1OC,45.9%
8,O=C(/C=C/c1cccnc1)c1ccc(F)c(F)c1,12.5%
9,CC[C@H](C)[C@H](NC(=O)c1ccc(Cl)cc1)C(=O)OCC(=O)c1ccc2c(c1)NC(=O)CO2,-25.4%
10,CC(C)CC(NC(=O)c1ccc(Cl)cc1)C(=O)OCC(=O)c1ccc2c(c1)NC(=O)CO2 (stereo unspecified),19.6%
11,CNc1ccc(Br)cc(C(=O)/C=C/c2ccc(Cl)cc2Cl)c1=O,11.2%
12,C=CCn1cccc(/C=C/C(=O)c2ccc(C(C)(C)C)cc2)c1=S,-49.2%
13,Cc1ccc(-c2nn(-c3ccccc3)cc2NC(=O)CCl)cc1,-50%
14,Cc1ccc(C(=O)CSc2nn3c(=O)c(C(C)(C)C)nnc3s2)cc1,23.5%
15,COc1ccc(F)cc1-c1cc(NC(C)=O)c2ncc(-c3cc(OC)c(OC)c(OC)c3)n2c1,-10.8%
16,COc1ccccc1-c1cc(NC=O)c2ncc(-c3cccc(C(C)=O)c3)n2c1,-15.7%
17,CN(C)C(=O)c1cccc(-c2cnc3c(NC=O)cc(-c4ccccc4Cl)cn23)c1,51.8%
18,Nc1ccc(-c2cc(NC=O)c3ncc(-c4cccc(C(F)(F)F)c4)n3c2)cn1,7.33%
19,CCOc1cc(S(=O)(=O)NCc2ccc(OC)cc2)c(OCC)cc1-n1cnnn1,29%
20,Oc1ccc(N=Nc2ccccc2)o1,15.2%
21,O=C(Nc1cccc(C(F)(F)F)c1)c1sc(Cl)nc1C(F)(F)F,-21.3%
22,CC(C)c1ccc(NC(=O)[C@@H](NC(=O)N2CC(=O)Nc3ccccc32)C(C)C)cc1,49.1%
23,O=C(CNC(=O)N1CC(=O)Nc2ccccc21)NCCCc1ccccc1,37.6%
24,Cn1ncc2c(O/N=C(\N)c3ccc(C(F)(F)F)cc3)ncnc21,9.8%
25,CC(/C=N/NC(=O)c1cc(-c2ccc(C)s2)[nH]n1)=C\c1ccccc1,57%
26,CN(C)CCCN1C(=O)c2cccc3cccc(c23)C1=O,66.1%

row,SMILES,activity increase (luciferase signal)
1,Cc1cc(NC(=O)COC(=O)c2ccc(S(=O)(=O)N3CCCc4ccccc43)cc2)no1,-2.94% [at 5 µM]
2,CCOc1ccccc1C1CC(=O)Nc2cc3c(cc21)OCCO3 (stereo unspecified),-7.85%
3,CCOC(=O)Cc1csc(/N=C/c2c(O)n(-c3ccc(C)c(C)c3)c(=O)c3ccccc23)n1,48.7%
4,Cc1cc(O)c(NC(=O)c2cc([N+](=O)[O-])ccc2Cl)cc1C,5.97%
5,CC(=O)Nc1sc(C)c(C)c1C(=O)OCC(=O)N(CC(C)C)c1c(N)n(Cc2ccccc2)c(=O)[nH]c1=O,-15.8%
6,CC(=O)Nc1sc(C)c(C)c1C(=O)OCC(=O)Nc1cccc(C)c1,35.9%
7,O=C1c2cccc3cccc(c23)C(=O)N1CC1CCN(CC(O)COCc2ccc3c(c2)OCO3)CC1 (stereo unspecified),-18.8%
8,CN(C)c1ccc(C(C[N+](=O)[O-])c2c(N)n(C)c(=O)n(C)c2=O)c(F)c1C#N (stereo unspecified),-29.9%
9,Cc1ccc(-c2cnc(C3CC3)o2)cc1S(=O)(=O)Nc1ccccc1,28.3%
10,COc1ccc(Oc2ccc(/C=C/C(=O)c3cccc(OC)c3)cc2[N+](=O)[O-])cc1,-28.9%
11,CCNc1ccc(Br)cc(C(=O)/C=C/c2ccc(Cl)cc2)c1=O,-4.89%
12,Cc1[nH]nc2c1C(c1cccc(O)c1)C1=C(CC(C)(C)CC1=O)N2 (stereo unspecified),-7.35%
13,Cc1cc(NC(=O)CSc2nc(-c3ccco3)cc(C(F)(F)F)n2)no1,26.8%
14,O=C(NCCc1ccc(F)cc1)c1coc(=O)c(Br)c1,14.3%
15,COc1ccc(CCn2c(=N)c(C(=O)NCc3ccco3)cc3c(=O)n4ccccc4nc32)cc1OC,-3.36%
16,Cc1cccc2[nH]c3c(N4CCC5(CC4)OCCO5)ncnc3c12,17%
17,COc1ccc(CNC(=O)C2Cc3c(-c4ccc5c(c4)OCO5)ccnc3O2)cc1OC (stereo unspecified),41.1%
18,COC(=O)c1cc(=O)n(Cc2ccc3c(c2)OCO3)c(=Nc2ccc(F)c(Cl)c2)s1,-55.3%
19,COc1ccc(-c2nc3c(C(=O)NCCN(C)C)cccc3c3ccccc23)cc1,22.2%
20,COc1cccc2nc3c(C(=O)NCCN(C)C)cccc3cc12,-3.74%
21,CCN(c1ccccc1)S(=O)(=O)c1ccc(C(=O)NC2CCN(Cc3ccccc3)CC2)cc1,-0.543%
22,Nc1nc(=S)c2ncn(C3OC(CO)C(O)C3O)c2[nH]1 (stereo unspecified),23.6%
23,COC(=O)Nc1ccc(S(=O)(=O)N2CCCc3ccccc32)cc1,-15.6%
24,COC(=O)c1ccc(S(=O)(=O)N2CCc3ccccc32)cc1,47.4%
25,O=C1CCCN1c1ccc(S(=O)(=O)Nc2ccc3c(c2)OCCO3)cc1,35.6%
